This passage reports outcome and AC50 results from PubChem BioAssay (EPA / NIEHS).

Read-out in assay [1]: TIMP metallopeptidase inhibitor 1 (TIMP1), TIMP1 (gene 7076)
Description: BSK_hDFCGF_TIMP1: BioMAP Diversity Plus: hDFCGF Assay for TIMP metallopeptidase inhibitor 1 (TIMP1) Biomarker Activity (AID 2283062). The settings on record: primary human foreskin fibroblasts; actives raise or lower the signal. The gist of the method:
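Primary human foreskin fibroblasts in the hDFCGF system were dosed with compound for 24 h, then TIMP-1 was measured by ELISA. Activity was fitted bidirectionally relative to DMSO control; parallel SRB staining assessed cytotoxicity.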

Read-out in assay [2]: Monokine induced gamma interferon (MIG), CXCL9 (gene 4283)
Briefly: BSK_hDFCGF_MIG: BioMAP Diversity Plus: hDFCGF Assay for Monokine induced gamma interferon (MIG) Biomarker Activity (AID 2283063). The following applies: primary human foreskin fibroblasts; actives raise or lower the signal. The gist of the method:
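ELISA read-out of MIG from primary human dermal fibroblasts 24 h post-dosing. Gain or loss of signal fitted bidirectionally, DMSO as baseline.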

Read-out in assay [3]: Matrix Metallopeptidase 1 (MMP1), MMP1 (gene 4312)
Description: BSK_hDFCGF_MMP1: BioMAP Diversity Plus: hDFCGF Assay for Matrix Metallopeptidase 1 (MMP1) Biomarker Activity (AID 2283064). The settings on record: primary human foreskin fibroblasts; actives raise or lower the signal. The gist of the method:
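ELISA read-out of MMP1 from human foreskin fibroblasts (primary skin cells), 24 h post-dose. Gain or loss of signal was fitted bidirectionally versus DMSO negative control; cytotoxicity was checked by SRB in parallel cultures.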

Read-out in assay [4]: Intercellular Adhesion Molecule 1 (ICAM1), ICAM1 (gene 3383)
Briefly: BSK_KF3CT_ICAM1: BioMAP Diversity Plus: KF3CT Assay for Intercellular Adhesion Molecule 1 (ICAM1) Biomarker Activity (AID 2283067). The following applies: primary human keratinocytes with fibroblasts; actives raise or lower the signal. The procedure, abridged:
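Human keratinocyte plus foreskin fibroblast primary co-culture was exposed to chemical for 24 h. ICAM-1 was then quantified by ELISA, and the data were fit bidirectionally against DMSO as the negative control and baseline.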

Read-out in assay [5]: Interferon-gamma inducible Protein 10 (IP10), CXCL10 (gene 3627)
Briefly: BSK_KF3CT_IP10: BioMAP Diversity Plus: KF3CT Assay for Interferon-gamma inducible Protein 10 (IP10) Biomarker Activity (AID 2283068). The following applies: primary human keratinocytes with fibroblasts; actives raise or lower the signal. The procedure, abridged: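 Signal is secreted/surface IP-10 by ELISA in a human primary skin co-culture of keratinocytes and foreskin fibroblasts, taken 24 h post-dosing; DMSO served as negative control.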

Assay [6] in a line: BSK_KF3CT_SRB: Viability Assessment in the BioMAP Diversity Plus: KF3CT Assay (AID 2283069).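 Note: total protein by sulforhodamine B staining as a cytotoxicity measure; read 24 h after compound addition; fitted for both signal gain and loss against DMSO baseline.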 The following applies: primary human keratinocytes with fibroblasts. The gist of the method: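 SRB read-out at 560 nm (0.1% stain, TCA-fixed cells) gauges overt cytotoxicity in a human skin keratinocyte–fibroblast co-culture 24 h post-dosing. Signal change was fitted bidirectionally relative to DMSO control.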

Read-out in assay [7]: Interleukin-1 alpha (IL1a), IL1A (gene 3552)
Briefly: BSK_KF3CT_IL1a: BioMAP Diversity Plus: KF3CT Assay for Interleukin-1 alpha (IL1a) Biomarker Activity (AID 2283070). The following applies: primary human keratinocytes with fibroblasts; actives raise or lower the signal. The procedure, abridged:
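Primary skin co-culture (keratinocytes, foreskin fibroblasts), 24 h exposure; ELISA for IL-1a; bidirectional curve fit vs DMSO.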

Read-out in assay [8]: TIMP metallopeptidase inhibitor 2 (TIMP2), TIMP2 (gene 7077)
Description: BSK_KF3CT_TIMP2: BioMAP Diversity Plus: KF3CT Assay for TIMP metallopeptidase inhibitor 2 (TIMP2) Biomarker Activity (AID 2283071). The following applies: primary human keratinocytes with fibroblasts; actives raise or lower the signal. The procedure, abridged: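 Measurements come from ELISA detection of TIMP-2 at 24 hours in a dosed human keratinocyte and foreskin fibroblast co-culture. DMSO serves as negative control and baseline.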

Read-out in assay [9]: Vascular cell adhesion molecule 1 (VCAM1), VCAM1 (gene 7412)
Description: BSK_hDFCGF_VCAM1: BioMAP Diversity Plus: hDFCGF Assay for Vascular cell adhesion molecule 1 (VCAM1) Biomarker Activity (AID 2283065). The settings on record: primary human foreskin fibroblasts; actives raise or lower the signal. The gist of the method: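 Primary human foreskin fibroblasts (hDFCGF system) were dosed with chemical and VCAM-1 was measured by ELISA 24 h later. Bidirectional curve fitting used DMSO as negative control and activity baseline.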

Read-out in assay [10]: Plasminogen activator inhibitor-1 (PAI1), SERPINE1 (gene 5054)
Description: BSK_hDFCGF_PAI1: BioMAP Diversity Plus: hDFCGF Assay for Plasminogen activator inhibitor-1 (PAI1) Biomarker Activity (AID 2283066). The following applies: primary human foreskin fibroblasts; actives raise or lower the signal. The procedure, abridged: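 Human skin fibroblast cultures receive chemical for 24 h before PAI-1 is measured by ELISA; signal changes are fitted bidirectionally against DMSO-treated wells.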

Structures are written as SMILES. Values joined by “and” are separate entries in the source; they are usually repeats but may differ in a detail not shown here. Identical values can stand only once. Some compounds were tested as several samples or in several runs, with calls that do not always agree. Active and inactive are the calls of the source. Rule for the calls: active = hit-call score of the fitted dose curve at least 0.9, where 1 is the maximum; inactive = score below 0.9.

With `CN1CCC[C@H]1c1cccnc1`, the outcome in [1], in assay [2], in assay [3], in assay [4], in [5] and in assay [6] was inactive. For the same compound, the outcome in [7] and in assay [8] was inactive.
Consider `COC(=O)CCCCC(=O)OC`, for which the result in [1], in assay [2], in [3], in [9], in [10] and in assay [4] was inactive. The result in assay [5], in [6], in [7] and in assay [8] was inactive.
In the case of `OCCC(F)(F)C(F)(F)C(F)(F)C(F)(F)C(F)(F)C(F)(F)C(F)(F)C(F)(F)F`, the AC50 in [1] was 16.3 µM (active) and 14.6 µM (active); in assay [2], 18 µM (active) and 17.8 µM (active); in assay [3], 17.9 µM (active) and 17 µM (active); in [4] it was 23.2 µM (active) and 20 µM (active); in [5], 15.7 µM (active); in [6] it was 18.1 µM (active) and 14.5 µM (active). The AC50 in assay [7] was 17.3 µM (active) and 9.96 µM (active); in assay [8] it was 19.9 µM (active) and 14.6 µM (active). Besides, the outcome in assay [1], in assay [2], in assay [3], in assay [4], in assay [5] and in [6] was inactive. The outcome in assay [7] and in [8] was inactive.
For `COCC(C)OCC(C)O` (configuration not stated), the outcome in assay [1], in assay [2], in assay [3], in assay [9], in [10] and in assay [4] was inactive. Moreover, the result in [5], in assay [6], in [7] and in assay [8] was inactive.
For the compound `CC(O)CO` (configuration not stated), the outcome in assay [1], in assay [2], in [3], in [9], in assay [10] and in assay [4] was inactive. Also, the outcome in assay [5], in assay [6], in [7] and in [8] was inactive.
Turning to `C=C(C)C(=O)OCCC(F)(F)C(F)(F)C(F)(F)C(F)(F)C(F)(F)C(F)(F)F`, the result in [1], in assay [3], in assay [9], in [10], in assay [4] and in assay [5] was inactive. In addition, the outcome in [6], in [7] and in assay [8] was inactive.
Regarding `c1ccc2c(c1)ccc1ccccc12`, the result in assay [1], in assay [2], in assay [3], in assay [9], in assay [4] and in assay [5] was inactive. The outcome in assay [6], in [7] and in assay [8] was inactive.
For `CCCOc1sc(C(=O)N2CCC(c3cc(CN)ccc3F)CC2)c(C)c1Br`, the AC50 in [1] is 10.6 µM (active); in assay [2], 9.21 µM (active); in assay [3], 10.3 µM (active); in assay [4], 10.6 µM (active); in assay [5], 7.07 µM (active); in assay [6], 5.28 µM (active). Further, the figures for the AC50 in [7] and in [8] were 10.6 µM (active) and 9.6 µM (active), respectively.
Take `NCC(F)(F)C(F)(F)C(F)(F)C(F)(F)C(F)(F)C(F)(F)C(F)(F)F`: the result in assay [1], in assay [3], in [9], in assay [10], in [4] and in [5] was inactive. Further, the result in assay [6], in assay [7] and in assay [8] was inactive.
As to `C[C@@H]1C[C@H]2[C@@H]3CCC4=CC(=O)C=C[C@]4(C)[C@@]3(F)[C@@H](O)C[C@]2(C)[C@@]1(O)C(=O)COP(=O)(O)O`, the AC50 was 2.65 µM (active) in [1]; 1.42 µM (active) and 386 nM (active) in [3]. In addition, the outcome in assay [1], in assay [3], in assay [4], in [5], in assay [6] and in assay [7] was inactive. The result in [8] was inactive.
In the case of `OC1CCC(C2CCCCC2)CC1` (configuration not stated), the result in [1], in assay [2], in assay [3], in assay [4], in [5] and in assay [6] was inactive. The outcome in assay [7] and in [8] was inactive.
As for `CCC(C)(C)C1CCC(O)CC1` (configuration not stated), the outcome in assay [1], in assay [2], in assay [3], in assay [4], in assay [6] and in assay [7] was inactive. Moreover, the result in assay [8] was inactive. Further, the AC50 in [5] was 32.8 µM (active).
For the compound `CCCCCCCCCCCCCC[N+](C)(C)C`, the AC50 in assay [1] was 5.39 µM (active); in assay [2], 7.37 µM (active); in [3], 9.7 µM (active); in assay [10], 2.85 µM (active); in assay [4], 12.8 µM (active); in assay [5], 4.81 µM (active). The results for the AC50 in [6], in [7] and in assay [8] were 5.24 µM (active), 3.96 µM (active) and 5.45 µM (active), respectively.
Take `CC(=O)NC1(c2cccc(F)c2)CCN(CC[C@@]2(c3ccc(Cl)c(Cl)c3)CN(c3ccccc3)C(=O)CO2)CC1`: the AC50 in [1] is 26.7 µM (active); in assay [2], 31.8 µM (active); in assay [3], 30.2 µM (active); in assay [10], 23.8 µM (active); in [5], 25.3 µM (active); in assay [6], 25.1 µM (active). The outcome in assay [4], in assay [7] and in assay [8] was inactive.
